According to PubChem BioAssay AID504467 (National Center for Advancing Translational Sciences (NCATS), 2011):
Among all 330,000 compounds or so, about 7,700 (2.3%) were called active. Where a call stands in place of a potency, no number is given. About 26% were inconclusive and are not listed. Calls follow the shape of the dose curve; as a rule, active = well fitted inhibition curve with a large enough effect; inconclusive = small, poorly fitted or top-dose-only effect, or effect the other way; inactive = flat fitted curve, though single readings scatter. For the sample, actives were picked, then their nearest neighbours and some compounds at random.

experiment: qHTS screen for small molecules that inhibit ELG1-dependent DNA repair in human embryonic kidney (HEK293T) cells expressing luciferase-tagged ELG1; settings: HEK293T ELG1-luciferase reporter, luminescence, 16 h, DNA damage induced by 5-fluorouridine; series mostly up to 46.1 µM; also: nearly all actives have a fitted effect of over 55% in size
Excerpt: NIH Molecular Libraries Probe Production Network [MLPCN] NIH Chemical Genomics Center [NCGC] MLPCN Grant: 1 R03 MH092164-01 Assay Provider: Kyungjae Myung, NHGRI, NIH Keywords: MLPCN, qHTS, NCGC, genotoxicity, cancer Assay Overview: Cancer cells divide rapidly compared to normal cells in the body. During cell division, cancer cells need to duplicate their genome by DNA replication. The failure of genome duplication leads to cancer cells' death. Therefore, inhibitors of DNA replication could specifically kill cancer cells. Based on this concept, many chemotherapeutic agents were developed and have been used to treat cancer patients. However, there are a limited number of agents available in the clinical setting, and some of those that do exist have low efficacy and severe side effects. Therefore, if we can find the compounds that effectively block DNA replication either by directly damaging DNA or by inhibiting other cellular mechanisms, the options for cancer treatment will be broadened. With this in mind, we developed a quantitative high-throughput ELG1-luciferase reporter gene assay. Small molecules that specifically block ELG1 function in response to DNA damage can be identified by monitoring the suppression of luciferase activity. Since ELG1 defines a pathway for repairing DNA damage, agents blocking ELG1 function can be used to sensitize cancer cells to chemotherapeutic agents whose mechanism of action involves the induction of DNA damage.
Assay Protocol Summary: For genotoxicity screening, 2,000 cells in 4 uL/well were dispensed into white, solid-bottom 1536-well plates using a solenoid-based dispenser. Following transfer of 1 uL 5-Fluorouridine and 23 nL compound or DMSO vehicle by a pin tool, the plates were incubated 16 hr at 37 °C and 5% CO2. 5 ul ONE-Glo (Promega) was then added to each plate and following a 30 min incubation at room temperature, luciferase activity was quantified on a ViewLux CCD-based plate reader.
Potency is read from the fitted curve at half-maximal effect.

Row | Compound | Potency
1 | Oc1ccc2ccccc2c1N=Nc1nccs1 | 3.66 µM (active)
2 | CC(C)CN(C(=O)COC(=O)c1ccc2ccccc2c1)c1c(N)n(Cc2ccccc2)c(=O)[nH]c1=O | inactive
3 | O=C1c2cccnc2C(Nc2ccc(S(=O)(=O)N3CCCCCC3)cc2)N1Cc1ccccc1 (stereo unspecified) | 8.2 µM (active)
4 | Cc1noc(/C=C/N(C)C)c1S(=O)(=O)N1CCCC(C(=O)NCc2ccco2)C1 (stereo unspecified) | inactive
5 | CC(Sc1ccccc1F)C(=O)Nc1cccc(S(=O)(=O)N2CCOCC2)c1 (stereo unspecified) | inactive
6 | CC(CNC(=O)Cn1cnc2c(OCc3ccccc3)ncnc21)c1ccccc1 (stereo unspecified) | inactive
7 | O=C(Cn1ncc2c3ccccc3n(Cc3ccccc3)c2c1=O)NCCCN1CCOCC1 | inactive
8 | COC(=O)c1ccc(C(=O)NC2CC(C)(C)Cc3c2cnn3-c2ccc(F)cc2)nc1 (stereo unspecified) | inactive
9 | COc1ccc(NC(=O)c2cccc(NC(=O)c3ccco3)c2)c(OC)c1 | 18.4 µM (active)
10 | CC(=O)Nc1ccc(N2CCOCC2)c(C(=O)Nc2cccc(C)c2)c1 | inactive
11 | COc1ccc(C(=O)NC2CCN(C(=S)Nc3ccccc3)CC2)cc1 | inactive
12 | CCCN(CCC)c1nc2c(C)cccn2c(=O)c1/C=C1/SC(=S)N(Cc2ccco2)C1=O | inactive
13 | CC(=O)c1ccc(S(=O)(=O)N2CCC3(CC2)OCCO3)cc1 | inactive
14 | O=C(Nc1ccc(N2CCN(C(=O)c3ccccc3)CC2)c(Cl)c1)c1cccnc1 | 8.2 µM (active)
15 | COC(=O)c1noc(C)c1-c1ccnn1C(=O)c1ccc(Cl)cc1 | inactive
16 | O=C1COc2ccc(C(=O)COC(=O)c3ccccc3Cl)cc2N1 | inactive
17 | CC(C)C[C@H]1CN=C(Nc2ccccc2)N1CC1CCCCC1 | inactive
18 | CCC(C(=O)NC1CCCC1)N(C(=O)Cn1nnc(-c2ccc(C)o2)n1)c1ccc(OC)c(OC)c1 (stereo unspecified) | inactive
19 | CN(CC(=O)NCC(c1ccccc1)N1CCCC1)S(=O)(=O)c1ccc(Cl)cc1 (stereo unspecified) | inactive
20 | CC(=O)N1CCOc2ccc(S(=O)(=O)N3CCN(c4cccc(C(F)(F)F)c4)CC3)cc21 | inactive
21 | COc1ccc(CNC(=O)CN(C(=O)c2csnn2)c2cnc3ccccc3c2)cc1 | inactive
22 | COc1ccc2c(c1OC)C(=O)OC2c1c(O)nc(SC)n(-c2ccccc2)c1=O (stereo unspecified) | inactive

Row | Compound | Potency
23 | CCc1nc(SCC(=O)Nc2ccccc2OC)n[nH]1 | inactive
24 | CCc1ccccc1NC(=O)CN(C)C(=O)c1cc(C2CC2)nn1-c1ccccc1 | inactive
25 | COc1cccc(N(CC(=O)NC2CCCCCC2)S(=O)(=O)c2ccccc2)c1 | inactive
26 | Cc1cccc2nc(CSc3nc4[nH]ncc4c(=O)n3-c3cccc(Cl)c3)cc(=O)n12 | 20.6 µM (active)
27 | COc1ccc(S(=O)(=O)N2CN(CCc3ccc(OC)c(OC)c3)c3nc4ccccc4nc32)cc1 | inactive
28 | COc1ccc(CNc2ncnc3ccccc23)cc1 | 2.59 µM (active)
29 | c1ccc2c(CSCc3nc4ccccc4[nH]3)cccc2c1 | inactive
30 | COc1ccc(NC(=O)CN(C)CC(=O)Nc2cccc(C(F)(F)F)c2)cc1 | inactive
31 | c1ccc(-c2nc(NCc3ccco3)c3ccccc3n2)cc1 | inactive
32 | OC(COc1ccc(Br)cc1)CN1CCCC1 (stereo unspecified) | inactive
33 | CC(=O)c1ccc(S(=O)(=O)N(C)CCCC(=O)N(C)Cc2ccccc2F)cc1 | inactive
34 | COc1ccc(C)cc1Nc1nc(-c2c(C)[nH]c3ccccc23)cs1 | inactive
35 | Cc1nn(C)c(C)c1NS(=O)(=O)c1ccc(OC(F)(F)F)cc1 | inactive
36 | CC(=O)c1c(C)[nH]c(C(=O)N2CCN(S(=O)(=O)c3ccc(F)c(F)c3)CC2)c1C | inactive
37 | CC(NC(=O)c1ccccc1F)c1cccc2ccccc12 (stereo unspecified) | inactive
38 | Cc1ccc(C2C3=C(Nc4[nH]n(-c5ccccc5)c(=O)c42)c2ccccc2C3=O)cc1 (stereo unspecified) | inactive
39 | CC1(C)CC(=O)C=C(c2cccc3c2Oc2ccccc2S3)C1 | inactive
40 | CN(C)S(=O)(=O)c1cccc(NC(=O)Cc2ccsc2)c1 | inactive
41 | Cc1ccc(Br)c(NS(=O)(=O)c2cccc(C(=O)N3CCNC(=O)C3)c2)c1 | inactive
42 | O=C(CN1C(=O)NC2(CCCCCC2)C1=O)Nc1ccc([N+](=O)[O-])cc1 | inactive
43 | COc1ccccc1N(C)C(=O)c1cc(S(=O)(=O)N2CCc3ccccc32)cn1C | inactive
44 | CN1CCN(S(=O)(=O)c2ccc(Nc3ccc(F)cc3)nc2)CC1 | inactive

Row | Compound | Potency
45 | COc1ccc(CCC(=O)N2CCN(S(=O)(=O)c3ccc(OC)cc3)CC2)cc1 | inactive
46 | Cc1cccc(N2CC(C(=O)Nc3ccccc3N3CCCC3)CC2=O)c1C (stereo unspecified) | inactive
47 | Cc1cc(C)c(S(=O)(=O)NCC(c2ccc3c(c2)OCO3)N2CCOCC2)c(C)c1 (stereo unspecified) | inactive
48 | CCOc1ccc(CN2CCN(Cc3c[nH]c4ccccc34)CC2)cc1 | 13 µM (active)
49 | O=C(NCc1ccccc1CN1CCCC1)C1CCN(S(=O)(=O)c2ccc(Cl)cc2)CC1 | inactive
50 | O=C(COc1ccc(S(=O)(=O)N2CCCCC2)cc1)NCc1ccccn1 | inactive
51 | Cc1cccc2cc(CN(C(=O)c3cccs3)c3ccccc3)c(=O)[nH]c12 | inactive
52 | Cc1ccc(NC(=O)c2cccc(S(=O)(=O)N3CCCc4ccccc43)c2)nc1 | 18.3 µM (active)
53 | Cc1cc(C)cc(OCC(=O)Nc2ccc(N3CCOCC3)cc2N2CCOCC2)c1 | 16.4 µM (active)
54 | O=C(C1CCCN(S(=O)(=O)c2ccccc2)C1)N1CCN(c2ccc(F)cc2)CC1 (stereo unspecified) | 11.6 µM (active)
55 | CCOC(=O)c1cccc(NC(=O)C2CCCN(S(=O)(=O)c3cnc[nH]3)C2)c1 (stereo unspecified) | inactive
56 | O=C1NC(Cc2ccc(O)cc2)c2nc3ccc(Cl)cc3c(=O)n2-c2ccccc21 (stereo unspecified) | inactive
57 | COc1ccc(NC(=O)c2cc3nc(-c4ccccc4)cc(C)n3n2)cc1OC | 10.3 µM (active)
58 | Cc1cccc(C)c1NC(=O)COC(=O)c1c(C)nn(-c2ccccc2)c1C | inactive
59 | Cc1cc(C)cc(NC(=O)C2CCCN(S(=O)(=O)c3ccc4[nH]c(=O)ccc4c3)C2)c1 (stereo unspecified) | inactive
60 | O=C(c1ccc(Cl)c([N+](=O)[O-])c1)N1CCN(c2ccccc2)CC1 | inactive
61 | Cc1c(NC(=O)CSc2nnc(-c3cccnc3)n2N)c(=O)n(-c2ccccc2)n1C | inactive
62 | COc1ccccc1NC(=O)C1=C(C)Nc2nc3ccccc3n2C1c1cccs1 (stereo unspecified) | 9.2 µM (active)
63 | O=C(O)c1ccccc1C(=O)Nc1nc(-c2ccccc2)cs1 | inactive
64 | COCCN(Cc1ccccc1)C(=O)Cc1ccc(S(=O)(=O)N2CCOCC2)s1 | inactive
65 | Cc1cc2occ(CC(=O)NNC(=O)c3ccccc3F)c2cc1C | inactive
66 | O=C(CSc1ccccn1)N1CCN(S(=O)(=O)c2ccc(Cl)cc2)CC1 | inactive
